The values below come from PubChem BioAssay (NCI).

Among the test systems are NCI-H23 lung; NCI-H226 lung; NCI-H322M lung; HOP-62 NSCLC; NCI-H460 lung; HOP-92 NSCLC; NCI-H522 lung; A549/ATCC NSCLC; 786-0 renal; COLO 205 colon; DU-145 prostate; K-562 leukemia; MALME-3M melanoma; MDA-MB-231 breast; RXF 393 renal; SF-268 CNS; SF-295 CNS; SF-539 CNS; UACC-257 melanoma; M14 melanoma.
Common to all, as to assay: NCI-60 one-dose screen, 48 h (100 = growth as untreated, 0 = no growth, -100 = all killed)
Holding throughout (conditions): 10 µM unless noted

The panel holds about 83,000 compounds, 20% with a hit somewhere; the sample as a whole holds those more often.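 Note: values are percent growth. 100 is the growth of untreated cells, values between 100 and 0 indicate rising inhibition; between -100 and 0 indicates cell death.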 Values without a mark were called inactive. Active and inactive are the calls of the source. The calls were made as follows: active = growth percent below 10; inactive = the rest.

For `O=C(Nc1ccc(Cl)c(C(F)(F)F)c1)Nc1ccc2c(ccn2C(=O)c2cccc(F)c2)c1`, the growth with NCI-H23 lung is 10.3%; in the assay with NCI-H226 lung it was 36.5%; in the assay on NCI-H322M lung it was 73.1%; in the assay on HOP-62 NSCLC, 54.5%; in the assay with NCI-H460 lung it was 13.2%; in the assay on HOP-92 NSCLC, 5.69% (active). Also, the growth in the assay on NCI-H522 lung was 5.03% (active); in the assay with A549/ATCC NSCLC, 30.6%; in the assay with 786-0 renal it was 42.4%; in the assay on COLO 205 colon it was 25.3%; with DU-145 prostate, 24.5%; in the assay with K-562 leukemia it was 11.4%. Besides, the growth is 56% in the assay on MALME-3M melanoma; 87% with MDA-MB-231 breast; 28.7% in the assay with RXF 393 renal; 55.4% with SF-268 CNS; 5.17% (active) with SF-295 CNS; 66.7% in the assay with SF-539 CNS. Besides, the results for the growth with UACC-257 melanoma and in the assay with M14 melanoma were 60.6% and 56.2%, respectively.

In the case of `Cc1ccc(OCc2occc2C(=O)N2CCOCC2)cc1`, the growth is 101% in the assay on NCI-H23 lung; 96.9% in the assay with NCI-H226 lung; 106% with NCI-H322M lung; -95.9% (active) in the assay with HOP-62 NSCLC; 107% in the assay on NCI-H460 lung; 103% in the assay with HOP-92 NSCLC. The growth in the assay on NCI-H522 lung is 100%; in the assay on A549/ATCC NSCLC, 109%; with 786-0 renal, 98.7%; with COLO 205 colon, 117%; in the assay with DU-145 prostate, 103%; in the assay with K-562 leukemia, 98.9%. For the same molecule, the growth in the assay with MALME-3M melanoma was 102%; in the assay on MDA-MB-231 breast it was 109%; in the assay with RXF 393 renal, 99.8%; with SF-268 CNS, 97.5%; with SF-295 CNS it was 96.3%; in the assay on SF-539 CNS it was 100%. Further, the growth with UACC-257 melanoma is 116%; with M14 melanoma, 99.3%.

With `CCCC/C(=C\c1ccc(O)c(O)c1)C(=O)NC(Cc1ccccc1)C(=O)C(=O)NCCc1ccc(OC)cc1` (stereo not given), the growth in the assay on NCI-H23 lung was 92.2%; in the assay with NCI-H226 lung it was 92.7%; with NCI-H322M lung it was 100%; with HOP-62 NSCLC, 98.2%; with NCI-H460 lung, 102%; in the assay on HOP-92 NSCLC, 86.2%. Moreover, the growth is 87.7% in the assay on NCI-H522 lung; 103% in the assay with A549/ATCC NSCLC; 104% with 786-0 renal; 110% in the assay with COLO 205 colon; 104% in the assay with DU-145 prostate; 91.5% in the assay on K-562 leukemia. Moreover, the growth in the assay with MALME-3M melanoma is 101%; in the assay with MDA-MB-231 breast, 92.1%; in the assay with RXF 393 renal, 96%; with SF-268 CNS it was 92%; with SF-295 CNS, 97.8%; with SF-539 CNS it was 91.6%. Besides, the growth in the assay on UACC-257 melanoma is 100%; with M14 melanoma, 95%.

In the case of `C#C[C@]1(O)CC[C@H]2[C@@H]3CC=C4c5sc(Nc6cc(C)cc(C)c6)nc5CC[C@]4(C)[C@H]3CC[C@@]21C`, the growth is 14.8% with NCI-H23 lung; 38.6% with NCI-H226 lung; 40.9% in the assay on NCI-H322M lung; 20.5% in the assay with HOP-62 NSCLC; 12.2% in the assay with NCI-H460 lung; 31.4% in the assay with HOP-92 NSCLC. In addition, the growth was 42.7% in the assay with NCI-H522 lung; 21.1% in the assay with A549/ATCC NSCLC; -31.2% (active) with 786-0 renal; -13.3% (active) with COLO 205 colon; 45.4% in the assay on DU-145 prostate; 0.356% (active) in the assay on K-562 leukemia. The growth in the assay with MALME-3M melanoma was -4.28% (active); with MDA-MB-231 breast, 33.5%; in the assay on RXF 393 renal, -77.2% (active); in the assay on SF-268 CNS, 22.3%; in the assay with SF-295 CNS, -71.7% (active); in the assay with SF-539 CNS it was -47.7% (active). In addition, the growth with UACC-257 melanoma is 16%; in the assay on M14 melanoma, -60.2% (active).

Take `Nc1ccc(Nc2ncnc3sc4c(c23)CCN(Cc2ccccc2)C4)cc1`: the growth was 102% in the assay with NCI-H23 lung; 91.5% with NCI-H226 lung; 101% in the assay with NCI-H322M lung; 103% in the assay with HOP-62 NSCLC; 105% in the assay on NCI-H460 lung; 92.2% with HOP-92 NSCLC. Moreover, the growth with NCI-H522 lung was 91.3%; with A549/ATCC NSCLC, 100%; with 786-0 renal, 105%; in the assay on COLO 205 colon, 115%; in the assay with DU-145 prostate it was 106%; in the assay with K-562 leukemia, 96.7%. In addition, the growth in the assay with MALME-3M melanoma is 103%; in the assay on MDA-MB-231 breast, 86.6%; with RXF 393 renal it was 91.2%; in the assay with SF-268 CNS, 101%; in the assay with SF-295 CNS, 97.8%; with SF-539 CNS it was 78.5%. Besides, the growth in the assay with UACC-257 melanoma and in the assay on M14 melanoma was 106% in each case.

`CCc1cc(O)ccc1Nc1cc(-c2ccc(-n3cccn3)cc2)[nH]n1`: the growth was 74.7% in the assay with NCI-H23 lung; 87.3% in the assay on NCI-H226 lung; 64% in the assay with NCI-H322M lung; 37% with HOP-62 NSCLC; 45% with NCI-H460 lung; 139% with HOP-92 NSCLC. The growth was 38% with NCI-H522 lung; 56.2% with A549/ATCC NSCLC; 84.9% in the assay on 786-0 renal; 49.8% with COLO 205 colon; 71.5% with DU-145 prostate; 18.9% in the assay with K-562 leukemia. The growth was 110% in the assay with MALME-3M melanoma; 92.9% in the assay with MDA-MB-231 breast; 108% with RXF 393 renal; 66% in the assay on SF-268 CNS; 36.5% in the assay with SF-295 CNS; 79.4% with SF-539 CNS. The growth with UACC-257 melanoma is 70%; in the assay with M14 melanoma, 47.4%.

Take `N#CC1=C2NCCCNc3oc(nc3C#N)Cc3ccccc3CC(=N1)O2`: the growth in the assay with NCI-H23 lung is 90.7%; in the assay on NCI-H226 lung, 92.3%; in the assay with NCI-H322M lung it was 94.5%; with HOP-62 NSCLC, 97.8%; in the assay on NCI-H460 lung, 96.8%; with HOP-92 NSCLC, 94.9%. For the same molecule, the growth in the assay with NCI-H522 lung is 97.1%; with A549/ATCC NSCLC, 98.3%; in the assay on 786-0 renal, 95%; in the assay with COLO 205 colon it was 88.1%; in the assay on DU-145 prostate, 99%; in the assay with K-562 leukemia it was 12%. Further, the growth was 97.8% in the assay on MALME-3M melanoma; 97.6% in the assay on MDA-MB-231 breast; 93.2% in the assay on RXF 393 renal; 101% with SF-268 CNS; 108% with SF-295 CNS; 99.2% in the assay with SF-539 CNS. Further, the values for the growth in the assay on UACC-257 melanoma and with M14 melanoma were 92.2% and 86.4%, respectively.
